Assay results from PubChem BioAssay (NCI).
“And” between values parts separate entries of the source, which are not always exact repeats. Identical values can stand only once. About 79,000 compounds went through this panel and 15% of them were active in at least one assay; those are over-represented in the sample as a whole. Cut-off read from the data, not from the text of the source: active = growth inhibition above about 70%; inactive = the rest.

Tests used:
[1] = NCI Yeast Anticancer Drug Screen. Data for the rad50 strain (AID 155);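 note: 0% = growth of vehicle-only cultures of the same strain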; settings: S. cerevisiae rad50 strain growth inhibition, stronger effect = higher value; at 50.0 µM unless noted
Method in brief: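 Growth of the mutant yeast was measured after compound exposure and referenced to vehicle-treated cultures.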

[2] = NCI Yeast Anticancer Drug Screen. Data for the mec2-1 strain (AID 157); settings: S. cerevisiae mec2-1 strain, stronger effect = higher value; at 50.0 µM unless noted
Method in brief: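 Test agents were screened against the mec2-1 yeast strain, with defined DNA repair or cell cycle alteration. Growth was scored as inhibition against vehicle-only controls.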

[3] = NCI Yeast Anticancer Drug Screen. Data for the sgs1 mgt1 strain (AID 161);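 note: 0% = growth of cultures given vehicle only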; settings: S. cerevisiae sgs1 mgt1 strain, stronger effect = higher value; at 50.0 µM unless noted
Method in brief: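 Inhibition of yeast growth, normalised to vehicle-treated controls, is reported for a strain bearing genetic alterations in DNA damage repair.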

[4] = NCI Yeast Anticancer Drug Screen. Data for the cln2 rad14 strain (AID 165);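 note: 0% = growth equal to vehicle treated cultures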; settings: S. cerevisiae cln2 rad14 strain, stronger effect = higher value; at 50.0 µM unless noted
Method in brief: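 Growth of compound-exposed yeast (cln2 rad14 genotype) measured and expressed as inhibition relative to vehicle.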

[5] = NCI Yeast Anticancer Drug Screen. Data for the bub3 strain (AID 167); settings: S. cerevisiae bub3 mutant strain, stronger effect = higher value; at 50.0 µM unless noted
Method in brief: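 Whole-cell yeast assay. The mutant strain was incubated with compounds, and growth inhibition was determined by comparison with vehicle-treated cells.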

[6] = NCI Yeast Anticancer Drug Screen. Data for the mlh1 rad18 strain (AID 175); settings: S. cerevisiae mlh1 rad18 strain growth inhibition, stronger effect = higher value; at 50.0 µM unless noted
Method in brief: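 In this whole-cell yeast screen, a strain with altered DNA damage repair is challenged with compound, and its growth is measured against matched vehicle-treated controls.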

Measured: growth inhibition

CCc1cc(C(=O)OC/C(C)=N/O)c2ccccc2n1
inactive: [1] -18.8% | [2] -0.65% | [3] -10.1% | [4] -18.4% | [5] 30.4% | [6] -22.6%

Cn1c(=O)c2[nH]c(Nc3cccc(Cl)c3)nc2n(C)c1=O
inactive: [1] -26.3% | [2] 8.75% | [3] -18.8% | [4] -13.2% | [5] -1.85% | [6] 17.1%

Cc1cccc2oc3c(c(=O)c12)CC(O)C(C)(C)O3 (centres undefined)
inactive: [1] 15.6% | [2] -3.85% | [3] 20.7% | [4] -7.85% | [5] 5.65% | [6] -45%

COc1c(O)cc2c(c1O)C1OC(CO)C(O)C(O)C1OC2=O (centres undefined)
inactive: [1] -4.3% | [2] -15.4% | [3] -3.85% | [4] 19.1% | [5] -20.8% | [6] 0.5%

CC(=O)Oc1ccc2c(c1)[nH]c1c3ccc(OC(C)=O)cc3oc(=O)c21
inactive: [1] -21.4% | [2] -26.9% | [3] -8.05% | [4] 5.8% | [5] -2.85% | [6] -13.7%

CC/C(CC(=O)CCC(=O)Nc1c(C)cccc1C)=N\NC(=O)NN
inactive: [1] -19.4% | [2] -22% | [3] -4.15% | [4] 24.6% | [5] 3% | [6] -8.5%

Cc1ccc(S(=O)(=O)CC(=O)NC(C)C)cc1
inactive: [1] -3.9% | [2] -17% | [3] 4% | [4] 17.2% | [5] 3.2% | [6] 20.8%

COC(=O)c1cc(Cl)ccc1OCC(=O)Nc1ccccc1
inactive: [1] -6.3% | [2] -2.5% | [3] 13.4% | [4] -8.2% | [5] -6.55% | [6] -29.1%

CC(C)N1C(=O)c2cccc(Cl)c2C1=O (tested in a mixture with another compound)
inactive: [1] 10.8% | [2] 4.1% | [3] 37.3% | [4] 37.6% | [5] -7.85% | [6] 1.4%

O=c1c2cc(Cl)ccc2c2ccc(Cl)cc2c(=O)n1-c1ccc2c(c1)Cc1ccccc1-2
inactive: [1] 1.65% | [2] -0.2% | [3] -1.7% | [4] -10.6% | [5] 8.8% | [6] -3.4%

CC(=O)OC(C)(C)C#CC(C)(C)OC(C)=O
inactive: [1] -9.95% | [2] -24.4% | [3] -15.4% | [4] 3% | [5] -11.7% | [6] -19.3%

CCN(CC)CCN=Cc1ccccc1OC
inactive: [1] 15.9% | [2] -29.5% | [3] -3.85% | [4] 3.15% | [5] 11.3% | [6] 15.2%

CC1=C/C(O)CC(=O)Cc2nc(co2)C(=O)N2CCC=C2C(=O)OC(C(C)C)C(C)/C=C\C(=O)NC/C=C\1 (centres undefined)
inactive: [1] 39.5% and -2.6% | [2] -11.6% and 18.7% | [3] 22.7% and 0.6% | [4] 13.9% and 5.6% | [5] 37.5% and -3% | [6] 35.2% and 2.2%

Cc1cc2c(c(C(=O)O)c1C)-c1cccc(Cl)c1C2=O
inactive: [1] -15.7% | [2] -2.3% | [3] -23.2% | [4] -20.2% | [5] -13.3% | [6] -27.4%

Cc1cc(C)c(S)c(C)c1.[Cu+2]
inactive: [1] -29.1% | [2] -10.3% | [3] -5.85% | [4] -53.2% | [5] -28.9% | [6] -2.55%

CCc1cccc(C(C)C)c1NC(=O)C(=O)Nn1c(=S)[nH]c2ccccc2c1=O
inactive: [1] -7.15% | [2] -23.1% | [3] -10.2% | [4] 2.75% | [5] -17.2% | [6] -12.6%

OCC1C(CO)C2CC1C1N=NN(c3ccccc3)C21 (centres undefined)
inactive: [1] -4.8% | [2] 4.3% | [3] 8.25% | [4] -11.9% | [5] -0.35% | [6] -13.3%

Cc1cc2cc3c(=O)[nH]c(=O)[nH]c3nc2cc1C
inactive: [1] -11.7% | [2] 1.65% | [3] -19% | [4] -8.6% | [5] -27.2% | [6] -0.05%

O=C(c1ccccc1)c1ccc2ccccc2c1
inactive: [1] 24.8% | [2] 13% | [3] 0.65% | [4] -13.2% | [5] 14.9% | [6] 28.3%

C[C@]12CCC(=O)C=C1CC[C@H]1[C@@H]3CC[C@](O)(C(=O)CO)[C@@]3(C)CC(=O)[C@@]12SC(N)=O
inactive: [1] -4.6% | [2] 6.55% | [3] 3.9% | [4] 20.8% | [5] 6.1% | [6] -15.7%

CC1OCC(O)C(C(O)C(=O)CN(Cc2ccccc2)Cc2ccccc2)O1 (centres undefined)
inactive: [1] 10.2% | [2] 15.6% | [3] 8.65% | [4] 8.55% | [5] 5.75% | [6] 9.55%

COc1ccccc1-n1c(=O)c(N=Nc2ccc(Br)cc2)c(O)n(-c2ccccc2C)c1=S
inactive: [1] 49.1% | [2] 0.85% | [3] 44.7% | [4] -11.1% | [5] -2.45% | [6] 17.6%

CC1(C)C2=CC3(C)N(CN2c2ccccc21)c1ccccc1C3(C)C (centres undefined)
inactive: [1] 17.1% | [2] 24.4% | [3] 18.8% | [4] 7% | [5] 12.9% | [6] 15.9%

Cc1nn(C(=O)c2ccc(Cl)cc2)c2c1C(c1ccc([N+](=O)[O-])cc1)SC(N)=N2 (centres undefined)
inactive: [1] -14.8% | [2] 7.4% | [3] 16.4% | [4] -16.8% | [5] -16.1% | [6] -4.1%

Clc1ccccc1/C=N\N=C\c1ccco1
inactive: [1] 8.3% | [2] -14.1% | [3] -9.05% | [4] -40.4% | [5] -11.1% | [6] 14.4%

COc1ccccc1C1OC(N)=C(O)C1=O (centres undefined)
inactive: [1] -14.4% | [2] -5.15% | [3] 7.3% | [4] -15.3% | [5] -2.5% | [6] 13.9%

CCN1CCC(S(=O)(=O)CCS(=O)(=O)C2CCN(CC)C2)C1 (centres undefined)
inactive: [1] -6.3% | [2] 0.55% | [3] 11.7% | [4] 3.6% | [5] 17.3% | [6] 2.05%

Cn1nc(-c2ccccc2)c(C(=O)/C=C/c2ccccc2)c(N2CCCCC2)c1=O
inactive: [1] -27.9% | [2] -11.6% | [3] -11.5% | [4] 3% | [5] 27% | [6] -27.8%

C[Si](C)(C)Cn1cccc1
inactive: [1] -7.5% | [2] 8.9% | [3] 5% | [4] -37.6% | [5] -1.15% | [6] -8.85%

CC1=NN(C(=O)Cc2ccccc2)C(=O)/C1=C\C=C\c1ccccc1
inactive: [1] 11.3% | [2] -28.2% | [3] -20.6% | [4] -9.2% | [5] -15.2% | [6] -7.85%

CCCCCCCCCC(OCC)OCC
inactive: [1] -25.1% | [2] -15.2% | [3] -11.6% | [4] -6.35% | [5] -31.4% | [6] -25.6%

CCCCOc1ccc(Nc2cc(Cl)ccc2C(=O)O)cn1
inactive: [1] -29.2% and 48.1% | [2] -14.2% and 23.7% | [3] -25.6% and 44.4% | [4] -12.6% and 37.7% | [5] -36.1% and 35% | [6] -22.6% and 25.1%

CC(=O)CC(C)(C)c1cc(-c2ccccc2)on1
inactive: [1] 20.8% | [2] 5.4% | [3] -6.25% | [4] -61.6% | [5] 19.4% | [6] 12.8%

CC1CC(C)(O)C2C3(C)CCCC2(COC3=O)C12CCC1(CCOC1=O)O2 (centres undefined)
inactive: [1] 0.9% | [2] -23.5% | [3] 25.3% | [4] 3.8% | [5] -0.6% | [6] 2.9%

CCN(CC)CC(=O)Nc1cc(Cl)ccc1OC
inactive: [1] -4% | [2] -19.8% | [3] -5.75% | [4] -35.3% | [5] 8.9% | [6] -6.25%

CC1=CCCC2C(C=O)(C1)CC(C)C2(CO)CC/C(=C/CO)CO (centres undefined)
inactive: [1] 3.8% | [2] 4.05% | [3] -5.5% | [4] 32.8% | [5] -3.4% | [6] -5.7%

O=c1cc(CBr)c2ccc(O)cc2o1
inactive: [1] -34.1% | [2] 2.55% | [3] -23.8% | [4] 8.3% | [5] -18.2% | [6] -44.5%

O=C(Nc1cccc2ccccc12)c1ccc(Cl)cc1Cl
inactive: [1] 4.15% | [2] 14.9% | [3] 21.5% | [4] 1.35% | [5] 8.55% | [6] 4.65%

CS(=O)(=O)OCCN(CCOS(C)(=O)=O)c1ccc([N+](=O)[O-])cc1[N+](=O)[O-]
inactive: [1] 22.6% | [2] -5.8% | [3] -0.2% | [4] 24.8% | [5] -3.95% | [6] 13.6%
